From PubChem
The list is not random: actives were taken first. Their share in the collection is about 15%.
TDP1 cell noCPT = qHTS for Inhibitors of human tyrosyl-DNA phosphodiesterase 1 (TDP1): qHTS in cells in absence of CPT; DT40 Tdp1-/- hTDP1 cells, no CPT, ATP luminescence, 48 h; Potency, µM (doses to about 46.2 µM), actives largely listed as inhibitors; 420,000 compounds, 15% hits; AID 686978, 2013; note: nearly all actives have a fitted effect of over 55% in size
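Luminescent ATP content (CellTiter-Glo) served as the growth readout. Knockout chicken DT40 cells expressing human TDP1 were exposed to compounds without camptothecin for a minimum 48 hr at 37 °C.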
12-LOX inh = Primary qHTS assay for inhibitors of human arachidonate 12S-lipoxygenase (ALOX12): Round 2. Polyunsaturated fatty acid lipoxygenase ALOX12 (Homo sapiens), P18054. 580,000 compounds, 1.1% hits. purified 12hLO, xylenol orange hydroperoxide absorbance. Potency, µM (highest dose often 108 µM), usual class: inhibitors. AID 1671190, 2021
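Purified human 12hLO (150 nM final) in 25 mM Hepes, 0.01% Triton X-100, pH 7.0 was preincubated 15 min at room temperature with compound. Then 40 uM arachidonic acid was added, 30 min. Hydroperoxide was read by Fe-XO absorbance ratio 573/405 nm.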
TDP1 cell CPT = qHTS for Inhibitors of human tyrosyl-DNA phosphodiesterase 1 (TDP1): qHTS in cells in presence of CPT | Potency, µM (titrated, usually from 46.2 µM), hits mostly inhibitors | 420,000 compounds, 12% hits | AID 686979, 2013 | chicken DT40 Tdp1-/-;hTDP1 cells + 20 nM CPT, ATP luminescence, 48 h; note: nearly all actives have a fitted effect of over 55% in size
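Chicken DT40 Tdp1-/- cells complemented with human TDP1, 400 cells/well, exposed to compounds plus 20 nM camptothecin for at least 48 h at 37 C; viability read as ATP content by CellTiter-Glo luminescence.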
RORg inh = qHTS for inhibitors of ROR gamma transcriptional activity; Nuclear receptor ROR-gamma (Mus musculus), P51450; Drosophila S2 Gal4-RORgamma UAS-luciferase reporter, 20 h; Potency, µM (doses to about 53.6 µM), hits mostly inhibitors; 310,000 compounds, 5.4% hits; AID 2551, 2010; note: nearly all actives have a fitted effect of over 60% in size
Target sequence (P51450 whole entry, looked up, the tested form may be a part): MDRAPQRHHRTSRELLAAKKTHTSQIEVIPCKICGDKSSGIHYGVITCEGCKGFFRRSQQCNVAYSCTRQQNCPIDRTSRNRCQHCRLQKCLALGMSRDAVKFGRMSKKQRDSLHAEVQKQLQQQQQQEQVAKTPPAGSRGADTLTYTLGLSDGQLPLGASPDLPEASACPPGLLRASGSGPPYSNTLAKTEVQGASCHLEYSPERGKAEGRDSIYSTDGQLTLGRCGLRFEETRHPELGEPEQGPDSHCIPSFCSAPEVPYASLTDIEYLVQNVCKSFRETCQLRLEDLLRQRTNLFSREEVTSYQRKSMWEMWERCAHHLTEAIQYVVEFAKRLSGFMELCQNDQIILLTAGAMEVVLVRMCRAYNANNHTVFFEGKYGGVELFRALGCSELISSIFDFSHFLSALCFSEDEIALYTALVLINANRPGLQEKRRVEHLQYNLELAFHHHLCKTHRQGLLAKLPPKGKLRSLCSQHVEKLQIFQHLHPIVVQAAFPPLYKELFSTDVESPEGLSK
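Luciferase reporter read in Schneider cells carrying Gal4-RORγ (mouse) and UAS-Photinus luciferase; cells given compound 1 h before 700 uM copper sulfate induction, then incubated 20 h at ambient temperature.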
ELG1 DNA repair = qHTS screen for small molecules that inhibit ELG1-dependent DNA repair in human embryonic kidney (HEK293T) cells expressing luciferase-tagged ELG1; Potency, µM (doses to about 46.1 µM), usual class: inhibitors; AID 504467, 2011; 330,000 compounds, 2.3% hits; HEK293T ELG1-luciferase reporter, luminescence, 16 h; DNA damage induced by 5-fluorouridine; note: nearly all actives have a fitted effect of over 55% in size
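Step one: seed 2,000 cells per well. Step two: pin-transfer compound or DMSO alongside 5-fluorouridine. Step three: incubate 16 hr, 37 °C, 5% CO2. Step four: add ONE-Glo, wait 30 min, read luminescence.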
Gal4-VP16 FLuc = VP16 counterscreen qHTS for inhibitors of ROR gamma transcriptional activity | Drosophila S2 Gal4-VP16 UAS-luciferase, luminescence, 20 h | Potency, µM (top dose mostly 53.6 µM), actives largely listed as inhibitors | 310,000 compounds, 3.5% hits | AID 2546, 2010;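 note: Gal4-VP16 expression switched on by copper sulfate through the metallothionein promoter; nearly all actives have a fitted effect of over 50% in size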
Hits are given with their value; . = inactive; ? = inconclusive; / = not tested or not shown; [ ] = another dose, or the depositor's remark. Calls come from the whole dose curve; as a rule, active = well fitted curve in the direction sought with a large enough effect; inconclusive = small, poorly fitted or top-dose-only effect, or another doubt; inactive = no such curve, though single readings can be large; an effect the other way counts as inactive or inconclusive.

SMILES	TDP1 cell noCPT	12-LOX inh	TDP1 cell CPT	RORg inh	ELG1 DNA repair	Gal4-VP16 FLuc
O=S(=O)(Nc1ncccn1)c1cc(Cl)ccc1Cl	.	.	.	.	.	.
Cc1onc(-c2ccccc2)c1C(=O)NC(=S)NNC(=O)c1ccc(O)cc1O	4.6µM	?	4.1µM	?	?	.
Cn1c(=O)c([N+](=O)[O-])c(-n2ccnc2)c2ccccc21	4.1µM	.	4.6µM	?	.	7.9µM
COC(=O)Cc1ccc(NC(=O)c2ccc(C(C)(C)C)cc2)cc1	?	.	?	1.6µM	9.2µM	?
COc1ccc2c(C)c(CC(=O)Nc3cccc(Cl)c3)c(=O)oc2c1C	/	.	/	/	/	/
CN1C(=O)N(C)C2(CCN(CCOc3ccc(F)cc3)C2)C1=O (configuration not stated)	/	50.1µM	/	/	/	/
Cc1cccc(N2CCN(C(=O)c3cc4c(=O)oc5ccccc5c4s3)CC2)c1C	.	.	.	/	/	/
O=C(Cn1c(-c2ccccc2)c[n+]2ccsc12)c1ccc([N+](=O)[O-])cc1	23.1µM	.	23.1µM	.	.	?
COc1ccc(S(=O)(=O)N2CCCCC2)cc1NC(=O)c1ccc(CS(C)(=O)=O)cc1	18µM	.	.	/	.	/
C/C(=N\O)c1c(O)cc(-c2ccccc2)n(-c2ccccc2)c1=O	.	.	.	?	.	.
COc1cc2nc(N3CCN(C)CC3)nc(NC(C)C)c2cc1OC	17.8µM	/	?	/	/	/
O=C(OCC(=O)N(Cc1ccccc1)Cc1ccccc1)c1ccc2ccccc2n1	/	.	/	/	/	/
CC1CCCCN1C(=O)COC(=O)c1ccc(S(C)(=O)=O)c([N+](=O)[O-])c1 (configuration not stated)	3.16µM	/	2.24µM	/	/	/
CCC(=O)N1CCN(c2ccc(NC(=O)c3ccc([N+](=O)[O-])o3)cc2Cl)CC1	5.17µM	?	0.82µM	10µM	?	.
CCOc1ccc(NCc2cccn2-c2nnc(N3CCC(C(=O)NC(C)C)CC3)s2)cc1	/	.	/	/	/	/
O=C1CCC2(CCCO2)CCN1Cc1ccccc1F (configuration not stated)	/	.	/	/	/	/
O=C(CNC(=O)c1ccccc1)OCc1cc(=O)oc2cc(O)ccc12	/	.	/	/	/	/
CNc1nc(-c2cccc(NS(C)(=O)=O)c2)nc2ccccc12	.	?	.	.	/	.
O=c1c2c([N+](=O)[O-])cc([N+](=O)[O-])cc2sn1-c1ccc(Br)cc1	?	/	10µM	8.9µM	.	10µM
O=C(CSc1nnc2ccc(-c3ccc(Br)cc3)nn12)NCC1CCCO1 (configuration not stated)	?	.	21µM	/	.	/
COc1ccccc1-c1noc(CSc2nc3ccc(C)cc3[nH]2)n1	16µM	.	?	/	/	/
CC(=O)Oc1cc(OC(C)=O)c2c(C)c(CC(=O)NCc3ccccc3)c(=O)oc2c1	/	.	/	/	/	/
O=C1NCCCCC1Sc1ccc2c(c1)OCCCO2 (configuration not stated)	/	.	/	/	/	/
O=C(NC(NCc1cccnc1)(C(F)(F)F)C(F)(F)F)c1cccnc1	/	.	/	/	/	/
Cc1ccc(C(=O)C2CCN(CC(=O)N3CCN(c4ccc(F)cc4)CC3)CC2)cc1	18µM	.	?	.	?	.[10 µM]
SMILES	TDP1 cell noCPT	12-LOX inh	TDP1 cell CPT	RORg inh	ELG1 DNA repair	Gal4-VP16 FLuc
Cc1ccccc1Oc1ccc2c(c1)[C@@H]1C[C@H](N(C)C(=O)c3cccnc3)[C@H]([C@H](C)O)C(=O)N1CC2	?	.	.	/	/	/
O=C(Nc1ccc(Cl)c(C(F)(F)F)c1)c1ccc(I)cc1	/	.	/	/	/	/
CCc1c(C)nc2cc(-c3ccc(OC)c(OC)c3)nn2c1NCC1CC1	16µM	.	13µM	11µM	15µM	4.5µM
COc1ccc(C(=O)N2CC(=O)Nc3ccc(C)cc3C2c2ccc(F)cc2)c(OC)c1 (configuration not stated)	?	.	21µM	/	/	/
Cc1cc(N)n(-c2ncnc3scc(-c4ccc(Cl)cc4)c23)n1	.	.	.	.	.	.
CN1CCN(C(=O)CCN2C(=O)S/C(=C/c3ccc(Cl)cc3)C2=O)CC1	13µM	.	13µM	.	.	.
CC(=O)c1cccc(NC(=S)NC(=O)c2ccccc2Br)c1	.	?	.	11µM	.	.
Cc1ccc(C(=O)CSc2nccn2-c2ccccc2)cc1	?	.	?	10µM	?	?
O=P1(O)Oc2c(c(-c3ccccc3)cc3ccccc23)-c2c(-c3ccccc3)cc3ccccc3c2O1	/	/	/	.	/	.
CCc1cccc(NC(=O)Cc2ccc(OC)c(OC)c2)c1	13µM	.	?	.	.	?
Cn1cccc1/C=N/N1CCN(Cc2ccccc2Cl)CC1	2.6µM	.	.	.	.	.
CC(C)CC1=NN(C(=O)c2cccnc2)C(O)(C(F)(F)F)C1 (configuration not stated)	2.9µM	.	4.1µM	11µM	.	13µM
Cc1ccsc1/C=N/NC(=O)c1cccc2ccccc12	/	.	/	/	/	/
Cc1cc(=O)n(CCN2CCOCC2)c(N2CCCC2)n1	/	.	/	/	/	/
O=c1c(-c2cc3ccccc3[nH]2)nc2ccccc2n1C(CCc1ccccc1)c1nc2ccccc2[nH]1 (configuration not stated)	18µM	.	?	/	/	/
O=C1CCCN2N=C(SCC(=O)Nc3ccc(Cl)cc3)SC2=N1	.	.	.	?	.	.
CC(=O)N1c2ccc(S(=O)(=O)NCC3CCC(C(=O)NCc4ccccc4)CC3)cc2CC1C (configuration not stated)	.	.	?	?	.	.
COc1ccc(CC(=O)Nc2cccc(-c3nnc(-c4ccccc4)o3)c2)cc1OC	2.31µM	.	5.8µM	?	5.01µM	?
CCCCCCCCN1[C@@H](CC(C)=O)c2cc(C(F)(F)F)ccc2S1(=O)=O	13µM	.	?	/	/	/
CC1CCCCN1C(=O)Cn1ncc2c3ccccc3n(Cc3ccccc3F)c2c1=O (configuration not stated)	9.2µM	.	9.2µM	/	/	/
CC(=O)N1c2ccc(S(=O)(=O)NCC3CCC(C(=O)N(C)Cc4ccccc4)CC3)cc2CC1C (configuration not stated)	?	.	?	?	.	.
Cc1ccc(CN(CC(=O)NC(N)=O)C2CC2)cc1	/	.	/	/	/	/
CNC(=O)N1CCC(C2CCN(S(=O)(=O)c3cnc[nH]3)C2)CC1 (configuration not stated)	/	.	/	/	/	/
O=C(NNC1=NCCN1Cc1ccccc1)c1cccc(C(F)(F)F)c1	.	.	.	3.16µM	.	11.2µM
